Records with an inconclusive call do not appear. Activity calls are given as the source filed them. The call rests on the fitted dose curve; in most records, active means well fitted curve in the direction sought with a large enough effect; inconclusive means small, poorly fitted or top-dose-only effect, or another doubt; inactive means no such curve, though single readings can be large; an effect the other way counts as inactive or inconclusive.
Legend:
[1] = qHTS for Antimalaria activity screened against the NCATS CANVASS Library (AID 1347380);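 further: Plasmodium falciparum strain Dd2 asexual parasites grown in red blood cells; nearly all actives have a fitted effect of over 40% in size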; conditions: P. falciparum Dd2 growth, SYBR Green fluorescence, 72 h; series mostly up to 28.7 µM
In short: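 Growth inhibition of asexual erythrocytic P. falciparum Dd2 was quantified by SYBR Green DNA staining. Cultures grew 72 h with compound (11-point series) in hypoxic gas at 37C; lysis and staining lasted 18 h.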

[2] = Inflammasome Signaling qHTS Counterscreen: IL-1-beta AlphaLISA counterscreen against the NCATS CANVASS Library (AID 1347381); conditions: Purified IL-1beta AlphaLISA signal interference counterscreen; series mostly up to 57.5 µM;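 further: cell-free check with purified IL-1β in medium and no THP-1 cells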
In short: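 To flag interference with the AlphaLISA read-out, a known amount of purified IL-1-beta (4 pg) replaced cell supernatant. Detection used anti-IL-1-beta acceptor beads, biotinylated antibody and streptavidin donor beads at room temperature.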

[3] = Cytotoxicity qHTS for assessment of Hepg2 cells membrane integrity screened against the NCATS CANVASS Library (AID 1347387); conditions: HepG2 LDH release (CytoTox-ONE) fluorescence, 5 h; series mostly up to 46.1 µM
In short: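 Fluorescence proportional to lysed-cell number, from LDH leaking out of HepG2 cells exposed 5 hr at 37C to 0.59 nM - 46 uM compound (11-point qHTS), is measured after 10 min with CytoTox-ONE.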

[4] = qHTS for Activators of p53 Stress Response Pathway screened against the NCATS CANVASS Library (AID 1347388); conditions: p53RE-bla HCT-116, beta-lactamase reporter, 16 h; series mostly up to 46.1 µM
In short: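 p53RE-bla HCT-116 cells (4000/well) were pre-incubated for 5 h, then treated with compound (11 points) for 16 h at 37C. After 2 h with CCF4, the 460/530 nm ratio gave reporter activation; CellTiter-Glo measured viability.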

[5] = qHTS assay for small molecule disruptors of mitochondrial membrane potential screened against the NCATS CANVASS Library (AID 1347389); conditions: HepG2 mitochondrial membrane potential, m-MPI red/green ratio, 1.5 h; series mostly up to 46.1 µM; further: nearly all actives have a fitted effect of over 60% in size
In short: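 Compounds tested in 11-point qHTS series on HepG2 cells for 1 hr; membrane-potential dye added for 30 min at 37C. Lower red-to-green ratio indicates loss of potential.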

[6] = Secretion counterscreen for inhibitors of the SERCaMP assay screened against the NCATS CANVASS Library (AID 1347390); conditions: SH-SY5Y constitutive GLuc secretion, luminescence, 20 h; series mostly up to 76.6 µM;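 further: light from luciferase secreted into medium read as a measure of general secretion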
From the text: Natural products and their derivatives continue to be wellsprings of nascent therapeutic potential. However, many laboratories have limited resources for biological evaluation, leaving their previously isolated or synthesized compounds largely or completely untested. To address this issue, the Canvass library of natural products was assembled (https://tripod.nih.gov/canvass), in collaboration with academic and industry researchers, for quantitative high-throughput screening (qHTS) across a diverse set of cell-based and biochemical assays. The pure (>85% purity by liquid chromatography/mass spectrometry [LC/MS]) Canvass library of 346 natural products were submitted by 45 academic laboratories and companies around the world. We collected pure natural products to circumvent deconvolution and structure elucidation due to time and resource limitations. The library was formatted into 1536-well plates and evaluated in 50 qHTS (in an 11-pnt concentration series) bioassays with broad scope of disease-relevant mechanisms. The resulting data set from 50 different assays was then systematically analyzed to identify overall trends and specific natural products with interesting biological activities. […]
SERCaMP secretion assay protocol: 1. […] Luminescence signal was obtained via the ViewLux plate reader (Perkin Elmer) using the clear emission filter and 1x binning, 5 seconds exposure settings.

[7] = qHTS for activators of Nrf2/ARE signaling pathway screened against the NCATS CANVASS Library (AID 1347391); conditions: ARE-bla HepG2, beta-lactamase reporter, 16 h; series mostly up to 46.1 µM; further: nearly all actives have a fitted effect of over 60% in size
In short: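 Cells carrying an ARE-driven beta-lactamase reporter (HepG2 background) are dosed for 16 h, then stained with CCF4. Cell viability in the same wells is measured by CellTiter-Glo luminescence.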

[8] = qHTS for activators of dead-cell proteases activity screened against the NCATS CANVASS Library (AID 1347392); conditions: HepG2 cytotoxicity, dead-cell protease luminescence, 5 h; series mostly up to 46.1 µM;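 further: luminescence from protease leaking out of membrane-damaged cells cleaving impermeant substrate; rising signal means more cytotoxicity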
In short: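 HepG2 cells, 2000/well, attached 18 h at 37C, then exposed to compounds (11-point qHTS) for 5 h. Dead-cell protease release read as luminescence from cell-impermeant AAF-aminoluciferin substrate after 15 min at room temperature.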

[9] = qHTS for inhibitors of ER calcium dysfunction: SERCaMP assay screened against the NCATS CANVASS Library (AID 1347393); conditions: SH-SY5Y GLuc-SERCaMP secretion, thapsigargin, luminescence; series mostly up to 76.6 µM;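 further: lower secreted reporter signal means inhibitor of ER calcium depletion; nearly all actives have a fitted effect of over 40% in size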
In short: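 SH-SY5Y GLuc-SERCaMP, 1000 cells/well, 4 h attach; cpd 16 h, 37C/5% CO2; thapsigargin (added as 6x 600 nM) 4 h; coelenterazine; luminescence. Reduced reporter release = ER Ca stabilization.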

[10] = Vero-766 cells viability qHTS against the NCATS CANVASS Library: Counterscreen for Zika virus inhibition assay (AID 1347394); conditions: Vero 766 viability, CellTiter-Glo luminescence, 72 h; series mostly up to 46.1 µM; further: nearly all actives have a fitted effect of over 60% in size
In short: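 CellTiter Glo luminescence measured cytotoxicity after 72 h at 37C in uninfected Vero 766 cells, plated at 1000 cells/well. Compounds were applied in an 11-point series. Wells without cells defined 100% inhibition.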

Measured: outcome

COc1ccc2[nH]cc(CCNC(C)=O)c2c1
inactive: all assays above

Reference: PubChem BioAssay (NCATS)
